The values below come from PubChem BioAssay (NCATS).

Assay [1] is described as follows: AP1 Signaling Pathway (AID 357; active = well fitted curve in either direction with a large enough effect, not every such curve was filed as active; also: % is scaled to controls: 0 for no effect and ±100 for the full control effect). Conditions: ME-180 AP-1-bla reporter, EGF-induced, beta-lactamase ratio, 5 h; at 17.2 µM (top of the series) unless noted. In short, it runs like this: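 First, ME-180 AP-1-bla cells were cultured overnight at 37 °C in low-serum Opti-MEM. Next, titrated compounds with EC50 EGF were incubated 5 hours. Finally, CCF4 was added for 2.5 hours and the 460/530 nm ratio recorded.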

A short description of assay [2]: Stat Signaling Pathway (AID 446; active = well fitted curve in either direction with a large enough effect, not every such curve was filed as active;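 also: ME-180 cervical cancer cells given 40 pM IL-6 alongside compound; SIE-controlled beta-lactamase reporter measured as 460/530 nm FRET emission ratio; % is scaled to controls: 0 for no effect and ±100 for the full control effect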). In short, it runs like this:
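Emission at 460 and 530 nm (excitation 405 nm) reports SIE-controlled beta-lactamase in ME-180 cells. Cells received compound with 40 pM IL-6 for 5 hrs at 37 C; data scaled between 300 pM IL-6 and 125 nM JAK-inhibitor controls.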

Assay [3] is described as follows: NFAT Signaling Pathway (AID 444; active = well fitted curve in either direction with a large enough effect, not every such curve was filed as active;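 also: carbachol stimulus at about its EC50 of 1 µM final; % is scaled to controls: 0 for no effect and ±100 for the full control effect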). The note with it: Jurkat NFAT-bla M1, carbachol, beta-lactamase ratio, 5 h; at 17.2 µM (top of the series) unless noted. In short, it runs like this: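 Jurkat cells with NFAT-driven β-lactamase reporter and co-expressed M1 receptor, stimulated with carbachol (final 1 uM, ~EC50), compound titration, 5 h at 37 °C. CCF4 loaded 1 h at RT; 460/530 nm ratio gave %activity and AC50.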

The target in assay [4] is Glucocorticoid receptor (Homo sapiens) (UniProt P04150). The experiment in a line: GR-GFP Redistribution (AID 450;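 active = compounds whose dose series gives a full or clear partial fitted curve of increased nuclear translocation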; also: potency is read from the fitted curve at half-maximal effect). The note with it: U2OS GR-GFP nuclear translocation, laser cytometry, 2 h.
Assay [5] has the same target. The experiment in a line: GR-EFC Redistribution (AID 451; calls by dose curve; also: potency is read from the fitted curve at half-maximal effect). The note with it: CHO-K1 GR-EFC translocation, beta-gal luminescence, 2 h. Summed up:
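CHO-K1 cells expressing nuclear EA and GR-ED fragments of b-gal; compounds titrated up to 46 uM final, 2 h at 37 C. GR nuclear translocation read as complemented b-gal luminescence after 1 h RT detection.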

For assay [6], the target named is Mitogen-activated protein kinase 10 (Mus musculus) (UniProt Q61831). The experiment in a line: JNK3 AlphaScreen Assay (AID 530; active = well fitted curve in either direction with a large enough effect, not every such curve was filed as active;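 also: kinase came from lysate of stimulated human HepG2 cells; signal reports phosphorylation of biotinylated GST-cJun 1-79 at Ser73 with 10 µM ATP; % is scaled to controls: 0 for no effect and ±100 for the full control effect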). In short, it runs like this:
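Activity was read by AlphaScreen after JNK3-containing HepG2 lysate (cytokine pre-activated) phosphorylated biotinylated GST-cJun with 10 uM ATP at room temperature. Phospho-Ser73 cJun antibody with Protein-A acceptor beads provided detection.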
In general terms: Bead proximity is the source of the signal in Alpha formats.

Assay [7] has as its target Guanine nucleotide-binding protein G(i) subunit alpha-1 (Homo sapiens) (UniProt P63096). The experiment in a line: qHTS Assay for Inhibitors of RGS12 GoLoco Motif Activity (Green Fluorophore) (AID 879).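 Also: 0% = labeled peptide with Gαi1 and full inhibition = labeled peptide alone without protein; negative values mean loss of peptide binding seen as reduced polarization.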 Summed up: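 A drop in FITC polarization marked displacement of the FITC-tagged RGS12 GoLoco peptide (10 nM) from Gαi1 (50 nM). Compounds were incubated 10 min at room temperature in Tris pH 7.5 buffer containing 150 mM NaCl, 0.1 mM GDP and 0.05% NP40; unlabeled peptide titration served as control.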
In general terms: qHTS replaces the single test concentration by a dilution series.

In assay [8] the target is Cytochrome P450 3A4 (Homo sapiens) (UniProt P08684). Put plainly: qHTS Assay for Inhibitors and Substrates of Cytochrome P450 3A4 (AID 884). Also: potency is read from the fitted curve at half-maximal effect; nearly all actives have a fitted effect of over 50% in size. In short, it runs like this:
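Luminescent readout of luciferin produced by CYP3A4 (20 nM) dealkylation of Luciferin-PPXE, 25 uM (its KM). NADPH-driven reaction ran 60 min at RT after 10 min compound preincubation; data scaled to 57 uM ketoconazole as 100% inhibition.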

For assay [9] the target is unchanged. Put plainly: qHTS Assay for Activators of Cytochrome P450 3A4 (AID 885). Also: nearly all actives have a fitted effect of over 65% in size. Summed up: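 Activators are scored by enhanced luminescence from CYP3A4 conversion of luciferin-PPXE (25uM, equal to KM) to luciferin, after 60 min at RT with an NADPH-regenerating system.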
A short description of assay [10]: qHTS Assay for Identification of Small Molecule Antagonists for Thrombopoietin (TPO) Signaling Pathway (AID 918). Also: potency is read from the fitted curve at half-maximal effect; nearly all actives have a fitted effect of over 60% in size. The note with it: TPO-dependent cell signaling reporter, antagonist mode. In short, it runs like this:
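Inhibitors of TPO signaling are sought by stimulating IL-3-starved murine Ba/F3 cells (human TPO receptor, Glycoprotein IIb-driven luciferase) with TPO at its EC50 of 26 pM alongside compound. After 24 hrs at 37 C, reporter luminescence is measured.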

The target of assay [11] is Muscarinic acetylcholine receptor M1 (Rattus norvegicus) (UniProt P08482). The experiment in a line: qHTS Assay for Antagonists of Acetylcholine Muscarinic M1 Receptor: Kinetic Measurement of Intracellular Calcium Response (AID 943).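 Also: Fluo-4 calcium signal as peak divided by basal fluorescence over 4 min; nearly all actives have a fitted effect of over 75% in size.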 Summed up:
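Antagonism is measured as inhibition of the carbachol-evoked calcium rise in CHO cells transfected with rat M1. Cells are dye-loaded, exposed to compound for 10 min, then stimulated with 100 nM carbachol (EC80).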

For assay [12] the target is unchanged. Put plainly: qHTS Assay for Antagonists of Acetylcholine Muscarinic M1 Receptor: Measurement of IP-One Response (AID 944). Also: nearly all actives have a fitted effect of over 75% in size. Summed up: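 Antagonist mode with rat M1 receptor transfected into CHO cells. Compound is added first for 10 min, carbachol at its EC80 follows for 30 min, and lysis reagents then allow TR-FRET detection of accumulated IP1.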
In assay [13] the target is Pyruvate kinase (Leishmania mexicana) (UniProt Q27686). The experiment in a line: qHTS Validation Assay for Inhibitors of Leishmania Mexicana Pyruvate Kinase (AID 945).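 Also: 0% = DMSO only neutral control wells.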 In short, it runs like this: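 Eight-point qHTS titrations; enzyme 0.2 nM LmPYK (E451W mutant); substrates 0.5 mM PEP, 0.1 mM ADP; 7 mM MgCl2; 1 h room temperature; PKLight luminescence normalized to neutral control.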

Assay [14] deals with Pyruvate kinase PKM (Homo sapiens) (UniProt P14618). The experiment in a line: qHTS Assay for Activators of Human Muscle Pyruvate Kinase (AID 954; active = well fitted curve in the direction sought with a large enough effect, not every such curve was filed as active;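 also: 0% = uninhibited enzyme and -100% = no enzyme or full thiadiazolimine inhibition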). In short, it runs like this: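 PKM2, human, >95% pure, 0.1 nM; PEP 0.5 mM (Km), ADP 0.1 mM; 50 mM imidazole pH 7.2, 50 mM KCl, 0.01% Tween 20, 0.05% BSA; 1 h RT; luciferase luminescence readout.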
For assay [15], the target named is Alpha-galactosidase (Coffea arabica) (UniProt Q42656). Put plainly: Counterscreen for Glucocerebrosidase Inhibitors: qHTS Assay for Coffee Bean alpha-Galactosidase at pH 4.5 (AID 957).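 Also: plate controls were enzyme alone for no effect and no enzyme for full effect.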 Summed up:
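Enzyme is added first (2 nM final), then compounds titrated from 0.7 nM to 77 uM, then 80 uM 4-methylumbelliferyl alpha-D-galactopyranoside; after 20 min at room temperature a pH 10 NaOH/glycine stop precedes fluorescence reading at 365/440 nm.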

The target of assay [16] is alpha-glucosidase (Oryza sativa, rice) (UniProt Q653V4). The experiment in a line: Counterscreen for Glucocerebrosidase Inhibitors: qHTS Assay for Rice alpha-Glucosidase at pH 5.0 (AID 997).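 Also: 0% = full activity with enzyme and -100% = basal without enzyme.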 In short, it runs like this: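 Endpoint fluorogenic assay at pH 5.0: compounds (0.7 nM to 77 uM) titrated against 4 nM rice enzyme and 400 uM 4-MU-alpha-glucoside for 20 min at room temperature; NaOH/glycine stop, read ex 365/em 440 nm, Hill-fitted AC50.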

For assay [17], the target named is Alpha-galactosidase (Coffea arabica) (UniProt Q42656). The experiment in a line: Counterscreen for Glucocerebrosidase Inhibitors: qHTS Assay for Coffee Bean alpha-Galactosidase at pH 5.9 (AID 998).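 Also: plate controls were uninhibited enzyme for no effect and no-enzyme basal signal for full effect.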 Summed up: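 Enzyme 2 nM + cpd (0.7 nM–77 uM titration) + 4-MU-alpha-Gal 80 uM, pH 5.9 citrate/Tween-20, RT 20 min, NaOH/glycine stop pH 10, fluor 365/440. Normalized to no-enzyme and full-activity controls; Hill-fit AC50.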
(Counterscreens check selectivity or assay interference.)

A short description of assay [18]: qHTS Assay for Identification of Small Molecule Antagonists for NFkB Signaling Pathway (AID 895; active = well fitted inhibition curve with a large enough effect in the signal ratio, with a control signal flat, not every such curve was filed as active; the % refers to the signal ratio; also: potency is read from the fitted curve at half-maximal effect). Summed up:
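ME-180 NFkB-bla cells (beta-lactamase under NFkB response element), plated overnight, treated with compound then 10 pM TNF alpha (about EC50) for 5 hrs at 37 C. LiveBLAzer FRET read at 460/530 nm emission, 405 nm excitation.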

Assay [19] is described as follows: qHTS Assay for Identification of Small Molecule Agonists for Thrombopoietin (TPO) Signaling Pathway (AID 917). Also: % is scaled to controls: 0 for no effect and ±100 for the full control effect. In short, it runs like this: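 Luciferase reporter (Glycoprotein IIb promoter) in IL-3-deprived Ba/F3 cells carrying human TPO receptor; compounds co-added with 26 pM TPO, incubated 24 h, 37 C. Steadylite luminescence measured after 10 min.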
Assay [20] is described as follows: qHTS Assay for Identification of Small Molecule Agonists for Hypoxia Response Element Signaling Pathway (AID 914; active = well fitted activation curve with a large enough effect in the signal ratio, with a control signal flat, not every such curve was filed as active; the % refers to the signal ratio; also: % of control where 0% means no effect). The note with it: ME-180 (cervical carcinoma) HRE-bla reporter, beta-lactamase ratio, CoCl2, 17 h; activation: active compounds read high. Summed up: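 HRE-bla ME-180 assay for agonist-like enhancement of an EC50 CoCl2 stimulus: 17 h at 37 degrees Celsius, CCF4 for 2.5 h, ratiometric 460/530 nm signal converted to %Activity and fitted to AC50.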

For assay [21], the target named is Cytochrome P450 2D6 (Homo sapiens) (UniProt P10635). The experiment in a line: qHTS Assay for Inhibitors and Substrates of Cytochrome P450 2D6 (AID 891). Also: potency is read from the fitted curve at half-maximal effect; nearly all actives have a fitted effect of over 60% in size. In short, it runs like this:
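Luminescent read-out of luciferin formed by 5 nM human CYP2D6 demethylating 30 uM Luciferin-ME EGE (Km level) over 60 min at room temperature after NADPH regeneration addition. Data normalized to full inhibition by 1.43 uM quinidine.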

Unmarked numbers belong to inactive results. Inconclusive results are not listed. Activity calls are given as the source filed them. Unless noted, calls follow the shape of the dose curve; as a rule, active = well fitted curve in the direction sought with a large enough effect; inconclusive = small, poorly fitted or top-dose-only effect, or another doubt; inactive = no such curve, though single readings can be large; an effect the other way counts as inactive or inconclusive.

Sequence of Alpha-galactosidase (Coffea arabica) (Q42656 whole entry, looked up): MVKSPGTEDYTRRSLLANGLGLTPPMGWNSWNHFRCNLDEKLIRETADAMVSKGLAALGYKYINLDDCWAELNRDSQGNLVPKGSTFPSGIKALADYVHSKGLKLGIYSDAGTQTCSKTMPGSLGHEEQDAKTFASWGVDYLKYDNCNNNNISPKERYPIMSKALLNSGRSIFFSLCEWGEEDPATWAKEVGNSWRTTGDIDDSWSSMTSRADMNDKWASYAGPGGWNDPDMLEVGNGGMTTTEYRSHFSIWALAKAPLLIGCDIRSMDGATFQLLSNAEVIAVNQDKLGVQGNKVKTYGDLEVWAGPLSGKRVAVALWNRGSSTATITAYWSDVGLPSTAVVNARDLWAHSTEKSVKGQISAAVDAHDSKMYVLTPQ
Sequence of Cytochrome P450 3A4 (Homo sapiens) (P08684 whole entry, looked up): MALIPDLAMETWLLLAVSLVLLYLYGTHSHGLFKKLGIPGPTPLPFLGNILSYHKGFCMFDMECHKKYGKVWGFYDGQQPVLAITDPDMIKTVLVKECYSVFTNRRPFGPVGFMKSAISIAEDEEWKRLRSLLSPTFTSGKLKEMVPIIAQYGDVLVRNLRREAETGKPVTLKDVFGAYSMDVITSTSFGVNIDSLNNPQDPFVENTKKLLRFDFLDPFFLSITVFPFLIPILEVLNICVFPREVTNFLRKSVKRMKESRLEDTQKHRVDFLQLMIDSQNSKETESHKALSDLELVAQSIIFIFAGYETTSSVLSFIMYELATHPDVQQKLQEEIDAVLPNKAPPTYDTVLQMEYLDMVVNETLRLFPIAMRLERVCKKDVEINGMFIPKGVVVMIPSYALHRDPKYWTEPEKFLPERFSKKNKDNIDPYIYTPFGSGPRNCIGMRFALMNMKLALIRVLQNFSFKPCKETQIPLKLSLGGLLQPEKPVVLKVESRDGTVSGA
Sequence of Pyruvate kinase PKM (Homo sapiens) (P14618 whole entry, looked up): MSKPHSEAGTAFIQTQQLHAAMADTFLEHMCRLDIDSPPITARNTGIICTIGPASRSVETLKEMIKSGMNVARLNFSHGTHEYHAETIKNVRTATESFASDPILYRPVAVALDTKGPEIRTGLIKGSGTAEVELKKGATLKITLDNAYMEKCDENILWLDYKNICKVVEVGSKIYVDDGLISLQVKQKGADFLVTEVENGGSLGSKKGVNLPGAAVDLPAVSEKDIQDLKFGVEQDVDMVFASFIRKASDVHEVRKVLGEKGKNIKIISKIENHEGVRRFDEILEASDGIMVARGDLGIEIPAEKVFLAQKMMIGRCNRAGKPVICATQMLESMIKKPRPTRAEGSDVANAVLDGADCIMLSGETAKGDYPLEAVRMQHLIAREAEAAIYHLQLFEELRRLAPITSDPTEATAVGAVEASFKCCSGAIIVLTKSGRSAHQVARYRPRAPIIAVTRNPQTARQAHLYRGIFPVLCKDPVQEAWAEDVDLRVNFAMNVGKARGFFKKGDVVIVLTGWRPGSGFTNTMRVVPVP
Sequence of Guanine nucleotide-binding protein G(i) subunit alpha-1 (Homo sapiens) (P63096 whole entry, looked up): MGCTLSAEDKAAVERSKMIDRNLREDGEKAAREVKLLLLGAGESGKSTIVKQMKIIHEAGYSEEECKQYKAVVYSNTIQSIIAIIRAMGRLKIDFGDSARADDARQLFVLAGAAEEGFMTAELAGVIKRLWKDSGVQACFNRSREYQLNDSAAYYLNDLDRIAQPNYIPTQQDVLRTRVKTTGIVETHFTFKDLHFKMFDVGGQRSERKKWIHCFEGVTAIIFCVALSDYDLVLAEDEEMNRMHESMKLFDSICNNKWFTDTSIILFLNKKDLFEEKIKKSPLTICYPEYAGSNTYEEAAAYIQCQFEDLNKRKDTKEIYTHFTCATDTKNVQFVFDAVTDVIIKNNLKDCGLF
Sequence of Pyruvate kinase (Leishmania mexicana) (Q27686 2-499 E452W): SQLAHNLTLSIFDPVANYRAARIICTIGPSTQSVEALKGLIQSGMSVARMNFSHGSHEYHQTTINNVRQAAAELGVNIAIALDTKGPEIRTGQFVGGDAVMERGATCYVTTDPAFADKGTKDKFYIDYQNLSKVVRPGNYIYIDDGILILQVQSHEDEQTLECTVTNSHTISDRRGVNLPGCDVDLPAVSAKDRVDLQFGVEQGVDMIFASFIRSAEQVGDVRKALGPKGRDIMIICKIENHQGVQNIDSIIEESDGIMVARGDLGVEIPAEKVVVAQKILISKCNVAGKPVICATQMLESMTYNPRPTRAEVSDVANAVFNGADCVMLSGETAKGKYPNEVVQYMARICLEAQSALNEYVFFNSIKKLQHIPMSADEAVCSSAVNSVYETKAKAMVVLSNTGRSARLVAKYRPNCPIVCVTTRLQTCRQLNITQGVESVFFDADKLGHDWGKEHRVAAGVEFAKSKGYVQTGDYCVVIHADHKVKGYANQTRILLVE
Sequence of Glucocorticoid receptor (Homo sapiens) (P04150 whole entry, looked up): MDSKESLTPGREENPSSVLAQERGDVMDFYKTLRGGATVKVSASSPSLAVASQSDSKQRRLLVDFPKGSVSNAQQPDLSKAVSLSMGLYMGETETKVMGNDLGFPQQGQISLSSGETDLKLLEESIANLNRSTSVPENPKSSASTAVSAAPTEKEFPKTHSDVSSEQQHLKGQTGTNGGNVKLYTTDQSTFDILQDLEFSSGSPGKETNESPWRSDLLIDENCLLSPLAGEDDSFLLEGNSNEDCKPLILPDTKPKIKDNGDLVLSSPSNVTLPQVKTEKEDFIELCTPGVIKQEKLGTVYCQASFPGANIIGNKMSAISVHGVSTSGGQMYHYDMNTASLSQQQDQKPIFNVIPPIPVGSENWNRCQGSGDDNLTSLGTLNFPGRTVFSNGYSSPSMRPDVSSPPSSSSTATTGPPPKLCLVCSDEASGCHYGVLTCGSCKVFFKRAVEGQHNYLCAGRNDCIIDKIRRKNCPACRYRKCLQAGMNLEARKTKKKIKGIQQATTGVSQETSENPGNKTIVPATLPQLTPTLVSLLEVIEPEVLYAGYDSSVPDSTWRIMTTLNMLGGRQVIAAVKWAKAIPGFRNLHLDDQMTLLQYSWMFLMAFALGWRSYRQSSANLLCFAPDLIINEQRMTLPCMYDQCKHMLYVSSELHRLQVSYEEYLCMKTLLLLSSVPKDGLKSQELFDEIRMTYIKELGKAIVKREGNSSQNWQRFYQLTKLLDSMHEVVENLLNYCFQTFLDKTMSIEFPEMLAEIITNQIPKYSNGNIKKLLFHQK
Sequence of Muscarinic acetylcholine receptor M1 (Rattus norvegicus) (P08482 whole entry, looked up): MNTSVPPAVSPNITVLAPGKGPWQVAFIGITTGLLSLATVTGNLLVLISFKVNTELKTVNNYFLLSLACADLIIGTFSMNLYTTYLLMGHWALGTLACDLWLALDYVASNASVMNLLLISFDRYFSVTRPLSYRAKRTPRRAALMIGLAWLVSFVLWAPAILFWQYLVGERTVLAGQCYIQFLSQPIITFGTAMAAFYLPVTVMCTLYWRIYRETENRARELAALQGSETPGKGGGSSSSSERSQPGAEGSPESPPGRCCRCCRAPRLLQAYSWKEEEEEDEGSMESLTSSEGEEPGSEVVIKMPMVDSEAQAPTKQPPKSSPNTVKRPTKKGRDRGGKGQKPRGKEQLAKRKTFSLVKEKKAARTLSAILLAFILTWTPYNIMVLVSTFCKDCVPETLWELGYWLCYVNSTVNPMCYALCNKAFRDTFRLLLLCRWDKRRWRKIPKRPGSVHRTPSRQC
Sequence of Cytochrome P450 2D6 (Homo sapiens) (P10635 whole entry, looked up): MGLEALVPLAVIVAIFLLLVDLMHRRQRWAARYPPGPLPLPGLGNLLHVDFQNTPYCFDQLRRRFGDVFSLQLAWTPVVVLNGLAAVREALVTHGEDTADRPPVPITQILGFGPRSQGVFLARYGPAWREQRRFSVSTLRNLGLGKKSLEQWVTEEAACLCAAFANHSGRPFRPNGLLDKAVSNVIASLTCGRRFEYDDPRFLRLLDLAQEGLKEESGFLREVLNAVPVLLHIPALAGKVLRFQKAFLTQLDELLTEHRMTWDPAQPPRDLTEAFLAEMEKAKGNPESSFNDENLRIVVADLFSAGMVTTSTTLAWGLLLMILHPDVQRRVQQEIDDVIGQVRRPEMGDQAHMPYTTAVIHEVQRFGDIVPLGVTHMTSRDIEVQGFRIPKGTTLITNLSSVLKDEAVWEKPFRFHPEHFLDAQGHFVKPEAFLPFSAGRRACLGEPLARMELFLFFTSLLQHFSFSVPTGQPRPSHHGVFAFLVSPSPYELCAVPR

As to `CCOc1ccccc1-n1c(O)c(C=Nc2ccc(N(CC)CC)cc2)c(=O)[nH]c1=O`, in assay [1], the activity change, negative = inhibition was 3.1%. The compound was called inactive in assay [2].
Consider `CN1C(=O)CN=C(c2ccc(Cl)cc2)c2cc(Cl)ccc21`, for which the activity change, negative = inhibition in assay [1] is 10.4%. In addition, in assay [2], the compound was called inactive.
For the compound `O=c1[nH]c(=O)n(CCc2ccccc2)c(O)c1C=NCCN1CCNCC1`, the activity change, negative = inhibition in [1] was 17.3%. Also, the outcome in assay [2] was inactive.
Turning to `C/C=C(\C)C(=O)O[C@@H]1C(C)=C2[C@H]([C@@H]1OC(=O)CCCCCCC)[C@@](C)(OC(C)=O)C[C@@H](OC(=O)CCC)[C@@]1(O)[C@H]2OC(=O)[C@]1(C)O`, the activity change, negative = inhibition in assay [1] is 19.3% [at 38 µM]; in assay [3] it was -79.7% [activator] [at 38 µM] (active). Also, the Potency is more than 46 µM in assay [4], more than 46 µM in assay [5], 3.98 µM (active) in assay [8] and 0.0501 µM (active) in [10]. The result in assay [6], in [14], in assay [15], in assay [16] and in [17] was inactive. Moreover, the Potency result in assay [7], in [9], in assay [11], in [12] and in assay [13] was “inactive” throughout.
Take `CCCCNC(=O)Nc1ccc(C(O)(C(=O)OCC)C(F)(F)F)cc1` (stereo not drawn): the activity change, negative = inhibition in assay [1] is -5.83%; in assay [3], 30%. For the same compound, the Potency in [4] is more than 20.6 µM.
For the compound `C[N+]1(C)CCO[C@@](O)(c2ccc(-c3ccc([C@]4(O)C[N+](C)(C)CCO4)cc3)cc2)C1`, the activity change, negative = inhibition in assay [1] is -2.41% [at 38 µM]; in assay [3], -10.8% [at 38 µM]. Further, the Potency in assay [4] and in assay [5] was more than 46 µM throughout. Moreover, the call in assay [6], in assay [19], in assay [14], in assay [15], in assay [16] and in [17] was inactive. For the same compound, the Potency result in assay [7], in assay [9], in [18] and in [13] was “inactive” throughout.
With `O=c1[nH]c(=O)n(Cc2ccco2)c(O)c1C=NCCCn1ccnc1`, the activity change, negative = inhibition was 10% in assay [1] and -8.42% in [3]. Besides, the Potency in assay [4] was more than 20.6 µM.
In the case of `COCCOC(=O)C1=C(N)Oc2c(c(=O)oc3ccccc23)[C@@]12C(=O)Nc1ccccc12`, the activity change, negative = inhibition in assay [1] is 10.2%; in assay [3] it was -5.71%. In addition, the Potency in assay [4] is more than 20.6 µM. For the same compound, in [20], the activation was -0.572%.
As for `C[C@H](N[C@@H](C)CCc1ccccc1)[C@H](O)c1ccc(O)cc1`, the activity change, negative = inhibition in assay [1] is 10.2% [at 38 µM]. Besides, the Potency in [4] was more than 46 µM; in [5], more than 46 µM; in assay [21], 2 µM (active); in assay [18], 0.0089 µM [stimulated with 10 pM TNF alpha] (active). In addition, the Potency result in assay [7] and in [13] was “inactive” in each case. The compound was classed as inactive in [19], in assay [14], in assay [15], in assay [16] and in [17].
